Data published in PMC8384837, “Expanding the binding specificity for RNA recognition by a PUF domain”.

Columns and labels:
Assay in all cases: yeast three-hybrid, YBZ-1, SC-Leu-His + 0.5 mM 3-AT, 4 days
Details in all cases: tags: N-Gal4 AD-HA kept; label: inside an RPR1-promoter hybrid RNA with tandem MS2 sites; ssRNA
[1] = target: PUM1 PUF domain R5-RRM (Homo sapiens, UniProt Q14671 828-1176, C1007R;Q1011M)
How it was run: (§1)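 The interaction score is the log change in how often each variant appears, from input to selection. Frequencies came from PCR-amplified, Illumina-sequenced repeat regions of Pumilio-1 PUF domain libraries grown in strain YBZ-1 (LexA–MS2 coat fusion, HIS3 reporter) alongside matching RNA elements. Input plates were SC-Leu and selection plates were SC-Leu-His + 0.5 mM 3-AT, each for four days, and the log2 calculation used a pseudocount of 1 where a variant was absent.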

[2] = target: PUM1 PUF domain R8-MYF (Homo sapiens, UniProt Q14671 828-1176, N1122M;Q1126F)
How it was run: as §1

[3] = target: PUM1 PUF domain R5-KKD (Homo sapiens, UniProt Q14671 828-1176, C1007K;R1008K;Q1011D)
How it was run: as §1

[4] = target: PUM1 PUF domain R2-LPC (Homo sapiens, UniProt Q14671 828-1176, N899L;Y900P;Q903C)
How it was run: as §1

[5] = target: PUM1 PUF domain R2-KVA (Homo sapiens, UniProt Q14671 828-1176, N899K;Y900V;Q903A)
How it was run: as §1

[6] = target: PUM1 PUF domain R2-RRT (Homo sapiens, UniProt Q14671 828-1176, N899R;Y900R;Q903T)
How it was run: as §1

[7] = target: PUM1 PUF domain R2-MVW (Homo sapiens, UniProt Q14671 828-1176, N899M;Y900V;Q903W)
How it was run: as §1

[8] = target: PUM1 PUF domain R2-KLS (Homo sapiens, UniProt Q14671 828-1176, N899K;Y900L;Q903S)
How it was run: as §1

[9] = target: PUM1 PUF domain R7-LMF (Homo sapiens, UniProt Q14671 828-1176, S1079L;N1080M;E1083F)
How it was run: as §1

[10] = target: PUM1 PUF domain R3-YYR (Homo sapiens, UniProt Q14671 828-1176, C935Y;R936Y;Q939R)
How it was run: as §1

[11] = target: PUM1 PUF domain R3-DWV (Homo sapiens, UniProt Q14671 828-1176, C935D;R936W;Q939V)
How it was run: as §1

[12] = target: PUM1 PUF domain R3-GCK (Homo sapiens, UniProt Q14671 828-1176, C935G;R936C;Q939K)
How it was run: as §1

[13] = target: T1, PUM1 PUF domain R6-AWR (Homo sapiens, UniProt Q14671 828-1176, N1043A;Y1044W;Q1047R)
T1 sequence: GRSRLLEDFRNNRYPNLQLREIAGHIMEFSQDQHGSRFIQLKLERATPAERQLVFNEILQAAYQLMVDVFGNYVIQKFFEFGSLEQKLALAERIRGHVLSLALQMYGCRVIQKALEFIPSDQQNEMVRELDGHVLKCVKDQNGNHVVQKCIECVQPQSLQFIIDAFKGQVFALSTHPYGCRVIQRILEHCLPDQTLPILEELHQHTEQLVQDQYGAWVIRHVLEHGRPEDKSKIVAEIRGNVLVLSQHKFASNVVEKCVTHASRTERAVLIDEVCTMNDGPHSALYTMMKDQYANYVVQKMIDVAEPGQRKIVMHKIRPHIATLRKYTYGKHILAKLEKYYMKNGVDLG
How it was run: as §1

[14] = target: PUM1 PUF domain R1-NFS (Homo sapiens, UniProt Q14671 828-1176, S863N;R864F;Q867S)
How it was run: as §1

[15] = target: PUM1 PUF domain R4-ANA (Homo sapiens, UniProt Q14671 828-1176, N971A;H972N;Q975A)
How it was run: as §1

[16] = target: PUM1 PUF domain R3-PFD (Homo sapiens, UniProt Q14671 828-1176, C935P;R936F;Q939D)
How it was run: as §1

[17] = target: PUM1 PUF domain R3-SRK (Homo sapiens, UniProt Q14671 828-1176, C935S;Q939K)
How it was run: as §1

[18] = target: PUM1 PUF domain R4-GND (Homo sapiens, UniProt Q14671 828-1176, N971G;H972N;Q975D)
How it was run: as §1

[19] = target: PUM1 PUF domain R2-NYP (Homo sapiens, UniProt Q14671 828-1176, Q903P)
How it was run: as §1

[20] = target: PUM1 PUF domain R5-SQA (Homo sapiens, UniProt Q14671 828-1176, C1007S;R1008Q;Q1011A)
How it was run: as §1

Chain of PUM1 PUF domain R3-DWV (Q14671 828-1176 C935D/R936W/Q939V): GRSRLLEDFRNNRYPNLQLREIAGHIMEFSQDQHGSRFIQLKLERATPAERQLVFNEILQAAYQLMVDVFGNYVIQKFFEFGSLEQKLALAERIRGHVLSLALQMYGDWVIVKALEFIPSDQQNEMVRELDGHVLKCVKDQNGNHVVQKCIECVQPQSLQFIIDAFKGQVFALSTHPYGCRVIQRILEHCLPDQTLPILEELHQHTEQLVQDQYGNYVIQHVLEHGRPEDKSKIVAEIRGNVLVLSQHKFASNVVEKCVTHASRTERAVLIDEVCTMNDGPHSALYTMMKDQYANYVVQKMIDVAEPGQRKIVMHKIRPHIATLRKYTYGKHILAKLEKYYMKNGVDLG
Chain of PUM1 PUF domain R3-GCK (Q14671 828-1176 C935G/R936C/Q939K): as the sequence (Q14671 828-1176 C935D/R936W/Q939V) above, with D108G, W109C, V112K counted along it
Chain of PUM1 PUF domain R3-YYR (Q14671 828-1176 C935Y/R936Y/Q939R): as the sequence (Q14671 828-1176 C935D/R936W/Q939V) above, with D108Y, W109Y, V112R counted along it
Chain of PUM1 PUF domain R1-NFS (Q14671 828-1176 S863N/R864F/Q867S): as the sequence (Q14671 828-1176 C935D/R936W/Q939V) above, with S36N, R37F, Q40S, D108C, W109R, V112Q counted along it
Chain of PUM1 PUF domain R7-LMF (Q14671 828-1176 S1079L/N1080M/E1083F): as the sequence (Q14671 828-1176 C935D/R936W/Q939V) above, with D108C, W109R, V112Q, S252L, N253M, E256F counted along it
Chain of PUM1 PUF domain R2-NYP (Q14671 828-1176 Q903P): as the sequence (Q14671 828-1176 C935D/R936W/Q939V) above, with Q76P, D108C, W109R, V112Q counted along it
Chain of PUM1 PUF domain R2-KVA (Q14671 828-1176 N899K/Y900V/Q903A): as the sequence (Q14671 828-1176 C935D/R936W/Q939V) above, with N72K, Y73V, Q76A, D108C, W109R, V112Q counted along it
Chain of PUM1 PUF domain R5-SQA (Q14671 828-1176 C1007S/R1008Q/Q1011A): as the sequence (Q14671 828-1176 C935D/R936W/Q939V) above, with D108C, W109R, V112Q, C180S, R181Q, Q184A counted along it
Chain of PUM1 PUF domain R2-LPC (Q14671 828-1176 N899L/Y900P/Q903C): as the sequence (Q14671 828-1176 C935D/R936W/Q939V) above, with N72L, Y73P, Q76C, D108C, W109R, V112Q counted along it
Chain of PUM1 PUF domain R8-MYF (Q14671 828-1176 N1122M/Q1126F): as the sequence (Q14671 828-1176 C935D/R936W/Q939V) above, with D108C, W109R, V112Q, N295M, Q299F counted along it

With “GGCUAGAACUAGUGGAUCCCCCGGCGCCCGGCGGCUCGAGCCCGGGUAAGUGUUAAUAGUCUGCAUGCCGCCGGGCGCCAUGCCUGCAGGUCGACUCUAGAAAACAUG” the binding signal [1] was 4.73 log2 enrichment (interaction score).
“GGCUAGAACUAGUGGAUCCCCCGGCGCCCGGCGGCUCGAGCCCGGGUAAGCGUAAAUAGUCUGCAUGCCGCCGGGCGCCAUGCCUGCAGGUCGACUCUAGAAAACAUG” was tested, and the binding signal [2] was 2.53 log2 enrichment (interaction score).
In the case of “GGCUAGAACUAGUGGAUCCCCCGGCGCCCGGCGGCUCGAGCCCGGGUAAGUGUCAAUAGUCUGCAUGCCGCCGGGCGCCAUGCCUGCAGGUCGACUCUAGAAAACAUG”, the binding signal [1] is reported as 4.35 log2 enrichment (interaction score) and the binding signal [3] is reported as 3.56 log2 enrichment (interaction score).
“GGCUAGAACUAGUGGAUCCCCCGGCGCCCGGCGGCUCGAGCCCGGGUAAGUGUAAAGAGUCUGCAUGCCGCCGGGCGCCAUGCCUGCAGGUCGACUCUAGAAAACAUG” was tested, and the binding signal [4] was 3.13 log2 enrichment (interaction score), the binding signal [5] was 3.4 log2 enrichment (interaction score) and the binding signal [6] was 2.91 log2 enrichment (interaction score). The binding signal [7] was 3.45 log2 enrichment (interaction score) and the binding signal [8] was 2.37 log2 enrichment (interaction score).
With “GGCUAGAACUAGUGGAUCCCCCGGCGCCCGGCGGCUCGAGCCCGGGUAAGUUUAAAUAGUCUGCAUGCCGCCGGGCGCCAUGCCUGCAGGUCGACUCUAGAAAACAUG” the binding signal [9] was 3.84 log2 enrichment (interaction score).
“GGCUAGAACUAGUGGAUCCCCCGGCGCCCGGCGGCUCGAGCCCGGGUAAGUGUAACUAGUCUGCAUGCCGCCGGGCGCCAUGCCUGCAGGUCGACUCUAGAAAACAUG” was tested, and the binding signal [10] was 2.31 log2 enrichment (interaction score).
In the case of “GGCUAGAACUAGUGGAUCCCCCGGCGCCCGGCGGCUCGAGCCCGGGUAAGUGUAAGUAGUCUGCAUGCCGCCGGGCGCCAUGCCUGCAGGUCGACUCUAGAAAACAUG”, the binding signal [11] is reported as 3.22 log2 enrichment (interaction score) and the binding signal [12] is reported as 2.22 log2 enrichment (interaction score).
In the case of “GGCUAGAACUAGUGGAUCCCCCGGCGCCCGGCGGCUCGAGCCCGGGUAAGUGCAAAUAGUCUGCAUGCCGCCGGGCGCCAUGCCUGCAGGUCGACUCUAGAAAACAUG”, the binding signal [13] is reported as 2.34 log2 enrichment (interaction score).
In the case of “GGCUAGAACUAGUGGAUCCCCCGGCGCCCGGCGGCUCGAGCCCGGGUAAGUGUAAAUUGUCUGCAUGCCGCCGGGCGCCAUGCCUGCAGGUCGACUCUAGAAAACAUG”, the binding signal [14] is reported as 7.9 log2 enrichment (interaction score).
With “GGCUAGAACUAGUGGAUCCCCCGGCGCCCGGCGGCUCGAGCCCGGGUAAGUGUACAUAGUCUGCAUGCCGCCGGGCGCCAUGCCUGCAGGUCGACUCUAGAAAACAUG” the binding signal [15] was 2.08 log2 enrichment (interaction score).
With “GGCUAGAACUAGUGGAUCCCCCGGCGCCCGGCGGCUCGAGCCCGGGUAAGUGUAAUUAGUCUGCAUGCCGCCGGGCGCCAUGCCUGCAGGUCGACUCUAGAAAACAUG” the binding signal [12] was 2.81 log2 enrichment (interaction score), the binding signal [16] was 4.25 log2 enrichment (interaction score) and the binding signal [17] was 2.4 log2 enrichment (interaction score).
In the case of “GGCUAGAACUAGUGGAUCCCCCGGCGCCCGGCGGCUCGAGCCCGGGUAAGUGUAUAUAGUCUGCAUGCCGCCGGGCGCCAUGCCUGCAGGUCGACUCUAGAAAACAUG”, the binding signal [15] is reported as 3.28 log2 enrichment (interaction score) and the binding signal [18] is reported as 3.04 log2 enrichment (interaction score).
With “GGCUAGAACUAGUGGAUCCCCCGGCGCCCGGCGGCUCGAGCCCGGGUAAGUGUAAAUAGUCUGCAUGCCGCCGGGCGCCAUGCCUGCAGGUCGACUCUAGAAAACAUG” the binding signal [11] was 2.15 log2 enrichment (interaction score), the binding signal [10] was 3.94 log2 enrichment (interaction score) and the binding signal [19] was 4.08 log2 enrichment (interaction score). The binding signal [16] was 5.31 log2 enrichment (interaction score), the binding signal [1] was 2.27 log2 enrichment (interaction score) and the binding signal [13] was 5.74 log2 enrichment (interaction score).
For “GGCUAGAACUAGUGGAUCCCCCGGCGCCCGGCGGCUCGAGCCCGGGUAAGUGUGAAUAGUCUGCAUGCCGCCGGGCGCCAUGCCUGCAGGUCGACUCUAGAAAACAUG”, the binding signal [20] was 3.09 log2 enrichment (interaction score) and the binding signal [1] was 1.28 log2 enrichment (interaction score).
